An excerpt weighted towards active compounds, which were near 0.84% of everything screened.
SRC3 TRFRET art = TR-FRET artefact, counter-screen to PPARgamma/SRC-3 agonist assay | PPARgamma/SRC-3 format; active compounds read high | TR-FRET ratio at 8 µM | 99,000 tested, 0.39% active
SRC1 TRFRET art = TR-FRET artefact, counter-screen to PPARgamma/SRC-1 agonist assay. 99,000 tested, 0.34% active. TR-FRET detection artefact counter-screen, emission ratio; active compounds read high. TR-FRET ratio at 8 µM; in the data active means TR-FRET ratio above about 2300
PPARg SRC-2 ag = agonists of SRC-2 recruitment by human PPARgamma. P37231. PPARgamma LBD-SRC-2 recruitment, biochemical. activation, % at 8 µM. 200,000 tested, 0.34% active; in the data active means activation above about 22%;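 further: 0% = vehicle and 100% = reference agonist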
Target sequence (P37231 whole entry, looked up, the tested form may be a part): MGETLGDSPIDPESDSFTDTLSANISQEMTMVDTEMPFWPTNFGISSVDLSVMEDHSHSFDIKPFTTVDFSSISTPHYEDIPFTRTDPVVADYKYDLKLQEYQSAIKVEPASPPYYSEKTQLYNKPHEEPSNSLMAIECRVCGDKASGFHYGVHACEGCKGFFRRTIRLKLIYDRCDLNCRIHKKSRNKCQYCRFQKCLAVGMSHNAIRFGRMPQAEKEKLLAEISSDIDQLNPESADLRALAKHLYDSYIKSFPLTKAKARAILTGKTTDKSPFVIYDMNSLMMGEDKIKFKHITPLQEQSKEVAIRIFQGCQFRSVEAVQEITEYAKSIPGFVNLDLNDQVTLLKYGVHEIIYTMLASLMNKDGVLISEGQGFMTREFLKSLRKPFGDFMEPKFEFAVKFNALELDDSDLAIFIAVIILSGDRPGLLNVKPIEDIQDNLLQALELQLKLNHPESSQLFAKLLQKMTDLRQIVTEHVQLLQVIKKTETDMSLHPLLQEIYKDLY
TR-FRET SRC-2 ct = counter-screen for PPARgamma SRC-2 recruitment agonists: TR-FRET artefact; active compounds read high; TR-FRET ratio at 8 µM; 200,000 tested, 0.4% active
PPARg SRC1 recr = promotes SRC-1 coactivator recruitment by human PPARgamma. P37231. PPARgamma-SRC-1 coactivator recruitment biochemical assay. activation, % at 8 µM. 200,000 tested, 0.41% active. AID 631; in the data active means activation above about 19%;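 further: 0% = DMSO and 100% = reference agonist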
PPARg SRC3 recr = PPARgamma-driven SRC-3 recruitment agonism. P37231. biochemical PPARgamma/SRC-3 coactivator recruitment assay. activation, % at 8 µM. 200,000 tested, 0.26% active; in the data active means activation above about 23%;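 further: 0% = DMSO and 100% = reference agonist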
An asterisk follows results filed as active; . = no result shown. Unless noted, no stated cut-off is given here; in the data, active means TR-FRET ratio above about 2000; inactive means the rest.

SMILES	SRC3 TRFRET art	SRC1 TRFRET art	PPARg SRC-2 ag	TR-FRET SRC-2 ct	PPARg SRC1 recr	PPARg SRC3 recr
COc1ccc(Nc2nc(S(=O)(=O)c3ccc(C)cc3)c(Cl)s2)cc1	1860	2100	3	1709	6	23*
COc1cccc(N=Nc2c(N)[nH]n3c(=O)c4c(nc23)CCCC4)c1	1547	1552	-1	1574	-2	4
CCC(C)n1c(SCC(=O)Nc2cc(C)on2)nc2ccccc2c1=O (stereo unspecified)	.	.	1	1498	4	-4
COc1ccc(/C=C2\N=C(SC)NC2=O)cc1	.	.	22*	1784	4	16
CCOC(=O)c1sc(=NC(=O)c2cccc(OC)c2)n(C)c1C	.	.	-1	1534	80*	-5
COc1ccc(-c2[nH]c3ccccc3c2SCCNC(=O)c2ccccc2)cc1	2781*	2021	24*	1807	8	4
O=C(c1ccco1)N1CCN(C(=O)c2cc(-c3ccncc3)nc3ccc(Br)cc23)CC1	.	.	5	1679	9	15
O=C(Nc1ccccc1-c1nc2ccccc2s1)c1cccnc1	1465	1745	6	4568*	0	2
Cn1c(SCC(=O)Nc2cccc(Br)c2)nnc1-c1cc2ccccc2o1	.	.	-6	1713	31*	4
Cc1ccc(C(=O)NCCc2ccc(S(=O)(=O)N3CCCC3)cc2)cc1	1782	1940	0	1639	4	0
CC(COc1ccccc1)N1CCC(CO)(Cc2ccccc2)CC1 (stereo unspecified)	1568	1734	6	1621	9	2
COc1ccc(OC)c2c1C(=O)c1ccccc1C2=O	.	.	7	1531	5	-1
Cc1cc2nc(-c3ccc(SCc4ccc(C#N)cc4)nc3)[nH]c2cc1C	.	.	12	2209*	5	10
CC(=O)Nc1c(NC(=O)CC#N)[nH]c2c(c1=O)c(=O)n(C)c(=O)n2C	1517	1716	0	1513	-3	3
CCNC(=O)NCc1c(C)c(C)n(Cc2ccccc2)c1-n1cccc1	1493	1941	12	1832	11	8
Clc1ccc(-c2ccc(C=Nc3ccc(N4CCOCC4)cc3)o2)c(Cl)c1	1761	2177	13	2149*	7	2
Brc1ccc(C=Nc2ccc(Nc3ccccc3)cc2)s1	1732	1838	29*	1648	9	2
CCN(CC)S(=O)(=O)c1cccc(NC(=O)COC(=O)c2n[nH]c(=O)c3ccccc23)c1	1541	1936	8	1961	22*	6
Nc1ccc(S(=O)C(F)(F)F)cc1 (stereo unspecified)	1634	2021	8	1576	8	6
CC(=O)C1=C(C)NC(SCC(=O)c2ccc(-c3ccccc3)cc2)=C(C#N)C1c1cccnc1 (stereo unspecified)	.	.	13	2094*	6	2
COc1ccc(S(=O)(=O)Nc2nccs2)cc1OC	1568	1720	7	1549	1	1
COCCN(CCOC)C(=O)COC(=O)c1ccc(Cl)c(S(=O)(=O)N(C)c2ccccc2)c1	1668	1890	7	1796	3	3
CCCCc1c(C)nc2ccc(Br)cc2c1SCCC#N	2091*	2268	14	2017*	7	13
O=c1[nH]n(-c2ccccn2)c(=O)c2ccccc12	.	.	-2	1735	-1	-6
CC(C)(C)NC(=O)COC(=O)c1ccccc1C(=O)c1ccccc1	1669	1662	-1	1450	-4	0
SMILES	SRC3 TRFRET art	SRC1 TRFRET art	PPARg SRC-2 ag	TR-FRET SRC-2 ct	PPARg SRC1 recr	PPARg SRC3 recr
COc1ccccc1OC(=O)CCN1c2ccccc2Sc2ccccc21	2481*	1668	5	1756	-9	-2
Cc1ccc2sc3ccc(NC(=O)c4ccccc4Cl)cc3c(=O)c2c1	.	.	13	2846*	0	11
CN(CC1CCCO1)S(=O)(=O)c1ccc(C(=O)Nc2nc3cc4c(cc3s2)OCO4)cc1 (stereo unspecified)	.	.	23*	1631	9	4
CCN(CC)c1ccc(N=Cc2ccc(N(CC)CC)cc2O)cc1	.	.	27*	1964	14	41*
COc1ccc(CSc2nnc(Cc3sc(-c4ccccc4)nc3-c3ccccc3)o2)cc1	.	.	10	3227*	8	17
CN1c2ccsc2/C(=N/Nc2ccccc2)CS1(=O)=O	1742	2232	13	2054*	0	7
COc1cccc(-c2nc(-c3ccc(NC(=O)Cc4ccccc4OC)cc3)no2)c1	.	.	-5	1985*	-2	0
CC(=O)NC1=NC(=O)/C(=C/c2cc(C)n(-c3cccc(C(=O)O)c3)c2C)S1	1697	2073	5	1638	0	2
CN1CCN(C(=S)C(=O)Nc2ccc(Br)cc2)CC1	1606	1838	2	1669	3	4
COCCCN1C(=O)C(O)=C(C(=O)c2ccco2)C1c1ccc(Br)cc1 (stereo unspecified)	.	.	22	1860	14	22
S=C(c1cn(CCOc2cccc3ccccc23)c2ccccc12)N1CCCC1	3153*	3691*	19	3070*	15	19
CCOC(=O)c1ccc(N2CSC3=C(C#N)C(c4cccs4)CC(=O)N3C2)cc1 (stereo unspecified)	.	.	20	2211*	7	19
CCCCN(Cc1ccccc1)C(=O)CCN1C(=O)C2C3C=CC(C3)C2C1=O (stereo unspecified)	1609	1932	-1	1835	3	-2
CSc1nc2ccc3nc(NC(=O)c4cccs4)sc3c2s1	.	.	-5	1442	41*	-2
COc1cccc(-c2csc(N3CCN(C(=S)Nc4ccccc4Cl)CC3)n2)c1	.	.	3	1818	0	4
CCOC(=O)c1cccc2c(=O)c(C(=O)c3ccc(Cl)cc3)c(C(=O)OC)[nH]c12	1756	1954	-2	1655	4	6
Cc1ccc(NCc2n[nH]c(=S)n2Cc2ccccc2)cc1Cl	1367	1952	-6	1581	-3	3
O=C(c1cnc(-c2ccc(Cl)cc2)s1)c1ccc(Cl)cc1Cl	.	.	3	1430	12	36*
CCc1ccc(N2CSC3=C(C#N)C(c4cccs4)CC(=O)N3C2)cc1 (stereo unspecified)	1937	2307	35*	2462*	10	8
Cc1cc(C)c(C#N)c(SCc2ccc(F)cc2)n1	1600	1966	6	1549	5	3
CCOc1cc(/C=C2\CCCC(C(=O)C(F)(F)F)=C2O)ccc1O	1284	1686	0	1599	3	-1
COc1ccc(C(=O)Nc2cc(-c3nn4c(C)nnc4s3)ccc2C)cc1	.	.	5	1579	4	6
Cc1cc2cc(CN3C(=O)c4ccccc4C3=O)ccc2n1C	2708*	2104	6	1840	2	0

Screens deposited in PubChem BioAssay by The Scripps Research Institute Molecular Screening Center.
